Shown are actives, neighbours in structure and some others; about 4.2% of the full set was active somewhere.
VDR inh = Inhibitors of the vitamin D receptor (VDR): qHTS; 400,000 compounds, 0.93% hits; VDR-SRC2-3 peptide fluorescence polarization, 2 h; Potency, µM, for inactives: max response, negative = inhibition, usual class: inhibitors; Vitamin D3 receptor (Homo sapiens), P11473
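Two reagent solutions held at 4 deg C in the dark were dispensed, compounds pinned at 23 nl, and the mixture incubated 2 h at room temperature. Read-out: fluorescence polarization of VDR–SRC2-3 peptide binding.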
Sfp PPTase inh = qHTS Assay for Inhibitors of Bacillus subtilis Sfp phosphopantetheinyl transferase (PPTase) | Biochemical Sfp PPTase activity, qHTS | 310,000 compounds, 3.5% hits | 4'-phosphopantetheinyl transferase ffp (Bacillus subtilis), Q9F4F7 | Potency, µM, without a hit: largest response in the series, negative = inhibition, hits mostly inhibitors;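 note: the enzyme is Sfp with the accession as filed and its product quenches rhodamine fluorescence; 0% = enzyme reaction without inhibitor and -100% = no enzyme wells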
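Step 1, compound plus 15 nM Sfp-PPTase, 15 min, room temperature. Step 2, add rhodamine-CoA (5 uM) and BHQ-2-YbbR (12.5 uM). Step 3, read 525/598 nm fluorescence at 0 and 30 min.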
PLK1 PBD block = qHTS for Inhibitors of PLK1-PDB (polo-like kinase 1 - polo-box domain): Primary Screen | Plk1 PBD binding of FITC phosphopeptide, fluorescence polarization | Potency, µM, for inactives: max response, negative = inhibition, hits mostly inhibitors | 360,000 compounds, 2.8% hits | Serine/threonine-protein kinase PLK1 (Homo sapiens), P53350; note: series mostly up to about 57 µM; nearly all actives have a fitted effect of over 65% in size
ALOX12 inh = Primary qHTS assay for inhibitors of human arachidonate 12S-lipoxygenase (ALOX12): Round 2. purified 12hLO, xylenol orange hydroperoxide absorbance. Potency, µM (highest dose often 108 µM), without a hit: at the top dose activity change, negative = inhibition, actives largely listed as inhibitors. 580,000 compounds, 1.1% hits
Target sequence (P18054 whole entry, looked up): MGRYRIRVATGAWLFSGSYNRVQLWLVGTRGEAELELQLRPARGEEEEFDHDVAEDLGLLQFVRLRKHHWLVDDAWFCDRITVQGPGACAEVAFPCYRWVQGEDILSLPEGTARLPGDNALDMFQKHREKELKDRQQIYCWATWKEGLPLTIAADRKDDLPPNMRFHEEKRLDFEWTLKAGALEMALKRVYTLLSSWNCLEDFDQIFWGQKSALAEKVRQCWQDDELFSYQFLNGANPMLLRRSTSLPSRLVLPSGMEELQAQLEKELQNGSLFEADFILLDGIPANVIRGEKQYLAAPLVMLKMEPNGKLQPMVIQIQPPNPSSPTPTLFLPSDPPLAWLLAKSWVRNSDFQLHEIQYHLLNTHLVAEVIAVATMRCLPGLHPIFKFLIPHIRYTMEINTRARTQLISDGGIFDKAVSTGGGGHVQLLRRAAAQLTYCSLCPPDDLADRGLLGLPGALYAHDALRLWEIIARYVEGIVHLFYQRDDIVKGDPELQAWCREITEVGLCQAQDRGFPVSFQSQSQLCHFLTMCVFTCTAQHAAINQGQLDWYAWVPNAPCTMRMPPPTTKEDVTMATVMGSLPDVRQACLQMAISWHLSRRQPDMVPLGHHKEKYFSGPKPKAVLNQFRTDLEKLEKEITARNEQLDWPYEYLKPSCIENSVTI
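Hydroperoxide product was detected by ferrous iron/xylenol orange as the 573 to 405 nm absorbance ratio. Arachidonic acid at 40 uM (final) was turned over for 30 min at room temperature by 150 nM human 12hLO, pH 7.0 Hepes buffer, after 15 min compound preincubation.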
Starred values were filed as active, the others as inactive; ? = inconclusive; . = not tested or not shown; ! = not active in a repeat; [ ] = another dose, or the depositor's remark. Calls come from the whole dose curve; as a rule, active = well fitted curve in the direction sought with a large enough effect; inconclusive = small, poorly fitted or top-dose-only effect, or another doubt; inactive = no such curve, though single readings can be large; an effect the other way counts as inactive or inconclusive. Unless noted, % is set by controls: 0 for no effect and ±100 for the full control effect; potency is the fitted concentration of half-maximal effect.

SMILES | VDR inh | Sfp PPTase inh | PLK1 PBD block | ALOX12 inh
Cn1c(=O)c(=O)n(C)c2cc(S(=O)(=O)NCc3ccc(Cl)cc3)ccc21 | ? | 19% | 11µM* | 2%
C[C@H]1[C@@H]2[C@H]3OC(=O)[C@@H](C)[C@@H]3CC[C@@]2(C)CC[C@@H]1NC(=O)C1CCCCC1 | . | . | . | 4%[176 µM]
CCC(C)N(C)Cc1cccc(C2(O)CCN(S(=O)(=O)c3ccc(F)cc3)CC2)c1 (stereo not given) | 1% | 16% | -1% | 13%
Cn1c(-c2ccccc2)c(C(=O)CCl)c2ccccc21 | 71µM* | -28% | ? | -26%
O=C(NCc1ccccc1)c1ncn(Cc2ccccc2)c1C(=O)NCc1ccccc1 | -14% | . | -2% | 6%
COC1=C(Nc2ccccc2)C(=O)c2ccccc2C1=O | 45µM* | -13% | -3% | -36%
CN1CCN(S(=O)(=O)c2ccc(NC(=S)NC(=O)c3ccccc3)cc2)CC1 | -2% | ? | 27µM* | -4%
COC(=O)NCC12CC3CC(C1)CC(CNC(=O)OC)(C3)C2 | -3% | 15% | 12µM* | 0%
Cc1ccc(-c2nc3ncccn3c2Nc2ccccc2C)o1 | -8% | 40µM* | -17% | -27%
CCOC(=O)C1=C(COC(=O)C(C)(C)Oc2ccc(Cl)cc2)NC(=O)NC1C (stereo not given) | -9% | . | 1% | ?
COc1ccc(C(C)=O)c(OC(=O)c2ccco2)c1 | -2% | -28% | -22% | -17%
CCCCCCn1c(NCc2ccc(C)cc2)nc2c1c(=O)[nH]c(=O)n2C | . | . | . | -3%
CCCC(=O)Nc1ccc(N2CCN(S(C)(=O)=O)CC2)cc1 | -4% | 8% | -3% | -22%
O=C(O)c1ccc(N/N=C/c2ccc(-c3ccc(Br)cc3)o2)cc1 | 0% | 2% | ? | ?
COc1ccc(Nc2nc3ccccc3c(=O)[nH]2)cc1 | ? | 16% | 24µM* | 0%
COc1ccc(CC(=O)N(C)CC(=O)Nc2ccccc2SC)cc1 | ? | 12% | 24µM* | 25%
CC(=O)COc1nc2c(c(-c3ccco3)c1C#N)CCc1ccccc1-2 | 9% | -6% | -8% | .
CCOc1ccc(C(=O)C(C)Sc2nnc3ccc(C(F)(F)F)cn23)cc1 (stereo not given) | . | . | . | -21%
COc1cccc(C2Nc3c(F)cc(Br)cc3C3C=CCC32)c1OC (stereo not given) | -4% | -12% | 4% | -14%
Cc1nn(C)c(C)c1S(=O)(=O)N1CCCC(C(=O)N2CCN(c3ccc(Cl)cc3)CC2)C1 (stereo not given) | -18% | 12% | 3.4µM* | 0%
CC1(CNC(=O)c2nccc3ccccc23)CCOCC1 | . | . | . | 39%
CCc1nnc(NCC(=O)N2CCc3ccccc32)s1 | -13% | -28% | 24µM* | 1%
O=C(NC1CCSC1=O)c1ccc(Oc2cccc(C(F)(F)F)c2)nc1 (stereo not given) | -7% | 16% | 21µM* | -1%
C(=C\c1ccccc1)/C=N/Nc1nncc(-c2ccccc2)n1 | . | 8% | . | 14%
O=C(c1ccc(C(F)(F)F)n(Cc2ccc(Cl)cc2)c1=O)N1CCOCC1 | ? | 14% | -6% | -20%
SMILES | VDR inh | Sfp PPTase inh | PLK1 PBD block | ALOX12 inh
O=C(CSc1ccc(-c2ccco2)nn1)N1CCCCC1 | -20% | ? | -8% | 14%
CCn1cc2nc(SCC(=O)Nc3ccc(C)cc3)n(Cc3ccc(C)cc3)c(=O)c2n1 | 9% | . | . | -27%
CCCn1c(-c2ccc(F)cc2)nc2c(N3CCCN(Cc4ccccc4)CC3)nc(C)nc21 | . | 22µM* | . | .
Cc1ccc(C(=O)NN(C)c2nc3ccccc3nc2C(F)(F)F)cc1 | 15% | 3% | -2% | 11%
O=c1c2cn[nH]c2[nH]c(=S)n1-c1cccc2ccccc12 | -20% | -22% | -16% | -13%
CC(=O)c1cn(CC(=O)Nc2ccc(C)cc2C)c2ccccc12 | -7% | -21% | -9% | 0%
CC(C)(C)c1ccc(C(=O)N2CCC(C(=O)NCCC3=CCCCC3)CC2)cc1 | 20% | -4% | -7% | -4%
O=S(=O)(NCc1ccco1)c1ccc(S(=O)(=O)N2CCCC2)cc1 | -10% | 3.2µM* | -4% | 15%
Cc1cc(C)c(C)c(N=Nc2nc3ccccc3n2C)c1C | -14% | 56µM* | ? | ?
COc1ccc(C(=O)c2c(C)oc3ccc(O)c(CN4CCOCC4)c23)cc1 | -24% | 56µM* | -11% | ?
COc1ccc(C)cc1NC(=O)CCN1CCCC1 | -7% | 24% | -12% | -19%
CCOC(=O)C(C)Sc1nc(-c2ccccn2)ncc1OC (stereo not given) | 8% | 35µM* | ? | 14%
Cc1ccc(S(=O)(=O)N(CC(=O)NCc2ccccn2)c2ccc(Cl)cc2)cc1 | -19% | 13% | -1% | 7%
CC(NC(=O)CC12CC3CC(CC(C3)C1)C2)c1ccccc1 (stereo not given) | . | . | . | -6%
Cc1ccc(S(=O)(=O)n2nc(OC(=O)c3c(-c4ccccc4Cl)noc3C)cc2N)cc1 | -21% | 16% | 2.7µM* | -10%
COc1ccc2cc(CN(Cc3cccs3)Cc3nnnn3Cc3ccccc3)c(=O)[nH]c2c1 | 9% | 0% | -2% | ?
O=C(CN1CCC(Cc2ccccc2)CC1)N1CCc2ccccc2C1 | -3% | -25% | 27µM* | 1µM*
Clc1ccc(N=Cc2ccc(C=Nc3ccc(Cl)cc3)cc2)cc1 | . | . | . | 3%
CCOc1ccc(Nc2n[nH]c(=S)s2)cc1 | -10% | -25% | ? | ?
COc1ccc(/C(O)=C2/C(=O)C(=O)N(Cc3ccco3)C2c2cccs2)cc1 (stereo not given) | 1% | 10µM* | -13% | 20µM*
CCCCCCCC/C=C/CCCCCCCC(=O)NCCOP(=O)(O)O | 28µM* | 4% | . | .
CN(C(=O)c1cc2ccccc2n1C)C1CCCN(C2Cc3ccccc3C2)C1 (stereo not given) | . | . | . | -11%
Fc1ccc(-c2c[nH]c(=S)n2Cc2ccccc2)cc1 | ? | ? | -5% | 50µM*
CC(C)OC(=O)/C(=C/c1ccco1)c1ccccc1 | -3% | 45µM* | -4% | 0%
C/C(=N\NC(=O)c1ccc(Br)o1)c1cc2c(cc1NC(=O)CCC(=O)O)OCO2 | 2% | 45µM* | 10% | ?
CSc1ccc(C(=S)N2CCN(Cc3ccccc3)CC2)cc1 | -19% | 14µM* | 21µM* | 0%
CCCn1nc(C(=O)OCC#N)c2ccccc2c1=O | . | . | . | -2%
COc1ccc(CN(C)CCc2ccccn2)cc1OC | -4% | 50µM* | -4% | ?
O=c1[nH]c2cc3c(cc2cc1CN(Cc1ccccc1)Cc1nnnn1Cc1ccco1)OCCO3 | ? | 11µM* | ? | ?

Bioassay records deposited in PubChem by National Center for Advancing Translational Sciences (NCATS).
